Where “and” joins values, the source holds several entries; their conditions need not be identical. Identical values can stand only once. Calls of active or inactive are those of the source.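 How the source made its calls, unless noted: active means thallium flux through the channel raised or lowered by more than 3 SD from vehicle-only wells, actives on both sides; inactive means the rest.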
Assays:
[1] = liver-stage malaria parasite growth inhibition, primary screen, cell-based, HepG2, luciferase luminescence, HepG2 viability (AID 624349; in the data active means parasite load remaining mostly below about 12%, no sharp cut-off; inactive means mostly above about 10%;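 further: 100% = mean of DMSO negative control wells on the same plate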); details: P. berghei liver stage in HepG2, luciferase luminescence, concentration not given here; parasite load remaining: stronger effect = lower value; viability: measured here: HepG2 viability without parasites
[2] = modulation of C. elegans fzo-1 (AID 1259413; call rule not given here;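 further: fzo-1 mutant C. elegans worms in liquid wells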); details: C. elegans fzo-1 modulator screen, mean read-out; stronger effect = higher value
[3] = sensitizers of A549 cells to miR-34 induction, primary screen, imaging, A549 dox-inducible miR-34, nuclei and caspase counts (AID 1347080;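 active means compounds whose cell count with miR-34 switched on is under 0.7 times the count with it off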); details: A549 miR-34 inducible, Hoechst nuclei count, 48 h
[4] = viability rescue of complex I mutant cybrids, primary screen, cell-based, galactose medium, ATP luminescence (AID 1645843;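 active means z-score of at least 1.8 in each of two replicates, scored against plate mean and spread of sample wells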;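 further: positive z means more ATP and so rescue of galactose-driven cybrid death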); details: complex I mutant cybrid cells, 72 h, stronger effect = higher value
F380Y = experiment: modulators of BK channel variants, profiling panel, selectivity assay, cell-based, U2OS BacMam, thallium flux, beta subunits (AID 1259406); details: at 30 µM;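 further: initial slope of Thallos dye fluorescence rise after thallium is added; log ratio against the mean of 0.3% DMSO vehicle wells on the same plate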
F380Y/beta1 = experiment: as above; details: at 30 µM
F380Y/beta2Delta = experiment: as above; details: at 30 µM
F380Y/beta4 = experiment: as above; details: at 30 µM
[5] = target: Calcium-activated potassium channel subunit alpha-1 (Homo sapiens) + Leucine-rich repeat-containing protein 26 (Homo sapiens) (UniProt Q12791+Q2I0M4); experiment: as above; details: F380Y/Slo1WT/gamma1, at 30 µM
Sequence of Calcium-activated potassium channel subunit alpha-1 (Homo sapiens) + Leucine-rich repeat-containing protein 26 (Homo sapiens) (Q2I0M4 whole entry, looked up, one chain of several): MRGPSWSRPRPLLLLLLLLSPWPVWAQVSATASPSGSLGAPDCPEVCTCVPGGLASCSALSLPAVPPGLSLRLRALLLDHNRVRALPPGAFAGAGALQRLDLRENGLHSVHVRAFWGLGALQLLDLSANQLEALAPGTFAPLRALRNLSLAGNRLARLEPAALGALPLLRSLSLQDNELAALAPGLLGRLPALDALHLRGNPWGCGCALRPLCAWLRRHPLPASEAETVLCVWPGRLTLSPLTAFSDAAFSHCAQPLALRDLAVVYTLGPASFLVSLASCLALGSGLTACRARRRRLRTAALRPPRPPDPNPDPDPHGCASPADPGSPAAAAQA

R275C = experiment: as above; details: at 30 µM
R275C/beta1 = experiment: as above; details: at 30 µM
R275C/beta2Delta = experiment: as above; details: at 30 µM
R275C/beta4 = experiment: as above; details: at 30 µM
R275C/Slo1WT/beta2 = experiment: as above; details: at 30 µM
[6] = Cy5 fluorescence interference with SSB-bound oligo, artefact control for HCV NS3 helicase inhibitor project, biochemical, NIH Clinical Collection, E. coli SSB (AID 743268; call rule not given here)
[7] = system: Hepatitis C virus NS3 helicase; experiment: HCV NS3 helicase inhibitors, primary screen, biochemical, fluorescence polarization, NIH Clinical Collection (AID 743270; call rule not given here); details: NS3 helicase binding to Cy5-dT15 DNA, stronger effect = higher value, concentration not given here
[8] = target: Single-stranded DNA-binding protein (Escherichia coli (strain K12)) (UniProt P0AGE0); experiment: E. coli SSB displacement from DNA, counter-screen for HCV NS3 helicase inhibitor project, biochemical, fluorescence polarization, NIH Clinical Collection (AID 743271; in the data active means inhibition above about 28%); details: stronger effect = higher value, concentration not given here
[9] = fluorescence interference in NS3h assay format, artefact control for HCV NS3 helicase inhibitor project, biochemical, NIH Clinical Collection (AID 743272; call rule not given here;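 further: HCV NS3 helicase with a Cy5 labelled single stranded DNA probe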); details: fluorescence interference counterscreen, stronger effect = lower value
[10] = survival rescue of mitochondrial mutant cells in low glucose, primary screen, MELAS cybrids, Rieske KO mouse fibroblasts, CellTiter-Glo (AID 1508586;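 active means mean z-score across replicates of 1.96 or higher in either the MELAS or the Rieske mutant cell line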;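 further: z relative to plate mean and SD of compound and empty wells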)
[11] = stronger effect = lower value, cell number ratio, induced over uninduced
[12] = measured here: relative caspase fold change +Dox/-Dox
[13] = measured here: total cells with miR-34 induction, stronger effect = lower value
[14] = measured here: total cells without miR-34 induction

Cc1nnc(SCC2=C(C(=O)O)N3C(=O)C(NC(=O)Cn4cnnn4)C3SC2)s1 (stereo not drawn)
110%: viability [1]
1.36: fold change [3, 12]
10800: cell count [3, 14]
10000: cell count [3, 13]
inactive: parasite load remaining [1] 65.6% | mean signal [2] 235 | fold change [3, 11] 0.923 | z-score [4] -0.49 | log fold change Tl+ flux (F380Y) -0.00444 | log fold change Tl+ flux (F380Y/beta1) -0.0723 | log fold change Tl+ flux (F380Y/beta2Delta) 0.025 | log fold change Tl+ flux (F380Y/beta4) 0.028 | log fold change Tl+ flux [5] 0.00509 | log fold change Tl+ flux (R275C) 0.00777 | log fold change Tl+ flux (R275C/beta1) 0.00195 | log fold change Tl+ flux (R275C/beta2Delta) 0.0237 | log fold change Tl+ flux (R275C/beta4) -0.0318 | log fold change Tl+ flux (R275C/Slo1WT/beta2) 0.0155

O=C(NC(CO)C(O)c1ccc([N+](=O)[O-])cc1)C(Cl)Cl (stereo not drawn)
1.3 and 1.21: fold change [3, 12]
87.3%: viability [1]
7650 and 7730: cell count [3, 13]
0.499: z-score ([10]; Rieske KO mouse fibroblast survival, CellTiter-Glo 72 h)
active: fluorescence ratio [6] 0.1
7910 and 8980: cell count [3, 14]
inactive: parasite load remaining [1] 48.8% | inhibition [7] -4.09% | inhibition [8] 4.1% | fluorescence ratio [9] 1.03 | mean signal [2] 263 | fold change [3, 11] 0.967 and 0.86 | z-score ([10]; MELAS cybrid survival, CellTiter-Glo 48 h, stronger effect = higher value) -0.304 | z-score [4] 0.48 | log fold change Tl+ flux (F380Y) -0.0332 | log fold change Tl+ flux (F380Y/beta1) 0.0194 | log fold change Tl+ flux (F380Y/beta2Delta) -0.0071 | log fold change Tl+ flux (F380Y/beta4) 0.000156 | log fold change Tl+ flux [5] 0.0379 | log fold change Tl+ flux (R275C) -0.0175 | log fold change Tl+ flux (R275C/beta1) -0.0341 | log fold change Tl+ flux (R275C/beta2Delta) -0.00719 | log fold change Tl+ flux (R275C/beta4) 0.0483 | log fold change Tl+ flux (R275C/Slo1WT/beta2) 0.0603

O=C(O)C[C@H](O)C[C@H](O)/C=C/c1c(C2CC2)nc2ccccc2c1-c1ccc(F)cc1
active: log fold change Tl+ flux (F380Y/beta1) 0.292 | log fold change Tl+ flux [5] 0.113 | log fold change Tl+ flux (R275C/beta1) 0.226 | log fold change Tl+ flux (R275C/beta2Delta) 0.114 | log fold change Tl+ flux (R275C/beta4) 0.107 | log fold change Tl+ flux (R275C/Slo1WT/beta2) 0.12
1740: cell count [3, 13]
1390: cell count [3, 14]
60.8%: viability [1]
0.319: fold change [3, 12]
inactive: parasite load remaining [1] 177% | fluorescence ratio [6] 0.98 | inhibition [7] -2.84% | inhibition [8] -1.18% | fluorescence ratio [9] 0.96 | mean signal [2] 212 | fold change [3, 11] 1.25 | log fold change Tl+ flux (F380Y) -0.03 | log fold change Tl+ flux (F380Y/beta2Delta) 0.0555 | log fold change Tl+ flux (F380Y/beta4) 0.0888 | log fold change Tl+ flux (R275C) 0.0026
